High-throughput results (PubChem BioAssay)
PLK1 PBD block: blocks phosphopeptide binding to human PLK1 polo-box domain; 2.8% of 360,000 active; P53350; AID 720504; Plk1 PBD binding of FITC phosphopeptide, fluorescence polarization; Potency, µM, inactives show max response, negative = inhibition, usual class: inhibitors; also: series mostly up to about 57 µM; nearly all actives have a fitted effect of over 65% in size
Sfp PPTase inh: blocks B. subtilis Sfp PPTase activity; Q9F4F7; Biochemical Sfp PPTase activity, qHTS; AID 1490; Potency, µM, without a hit: largest response in the series, negative = inhibition, actives largely listed as inhibitors; 3.5% of 310,000 active;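 also: the enzyme is Sfp with the accession as filed and its product quenches rhodamine fluorescence; 0% = enzyme reaction without inhibitor and -100% = no enzyme wells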
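Reaction rates are the 30-min fluorescence difference (ex 525, em 598 nm) in wells containing 15 nM Sfp, 5 uM rhodamine-CoA and 12.5 uM BHQ-2-YbbR at pH 7.6 with 10 mM MgCl2.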
ALDH1A1 inh: ALDH1A1 (human) enzyme inhibition | P00352 | Purified ALDH1A1, NADH fluorescence, propionaldehyde substrate | Potency, µM (doses to about 75.3 µM), without a hit: at the highest dose activity, negative = inhibition, actives largely listed as inhibitors | 7.3% of 220,000 active; active = well fitted inhibition curve with a large enough effect, not every such curve was filed as active; inconclusive = small, poorly fitted or top-dose-only effect, or another doubt; inactive = no such curve, though single readings can be large or run the other way;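 also: plate controls were no enzyme wells and a reference inhibitor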
Target sequence (P00352 whole entry, looked up): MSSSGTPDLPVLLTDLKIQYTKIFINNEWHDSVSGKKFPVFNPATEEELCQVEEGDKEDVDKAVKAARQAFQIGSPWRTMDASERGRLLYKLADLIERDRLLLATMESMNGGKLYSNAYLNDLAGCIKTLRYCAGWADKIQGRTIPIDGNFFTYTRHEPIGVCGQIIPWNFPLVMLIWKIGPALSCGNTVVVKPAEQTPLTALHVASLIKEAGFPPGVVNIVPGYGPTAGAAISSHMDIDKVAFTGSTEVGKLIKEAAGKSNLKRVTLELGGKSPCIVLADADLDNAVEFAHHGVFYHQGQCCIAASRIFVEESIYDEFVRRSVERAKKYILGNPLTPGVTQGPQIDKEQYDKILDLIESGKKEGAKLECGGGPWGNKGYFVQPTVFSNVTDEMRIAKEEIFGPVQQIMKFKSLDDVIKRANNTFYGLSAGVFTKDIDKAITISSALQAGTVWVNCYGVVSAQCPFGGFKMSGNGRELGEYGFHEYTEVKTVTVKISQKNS
RORgamma inh: blocks mouse ROR gamma transcriptional activity | P51450 | Drosophila S2 Gal4-RORgamma UAS-luciferase reporter, 20 h | Potency, µM (highest dose often 53.6 µM), without a hit: top-dose activity change, negative = inhibition, most hits filed as inhibitors | 5.4% of 310,000 active; also: nearly all actives have a fitted effect of over 60% in size
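In this cell-based reporter format, copper sulfate (700 uM final) drives Gal4–ROR gamma fusion expression from a metallothionein promoter in Drosophila Schneider cells; compounds preincubated 1 hr, reporter read after 20 hr at ambient temperature.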
VP16 counter: inhibits Gal4-VP16 luciferase reporter, ROR gamma counter-screen; 3.5% of 310,000 active; Drosophila S2 Gal4-VP16 UAS-luciferase, luminescence, 20 h; Potency, µM (highest dose often 53.6 µM), without a hit: at the highest dose activity, negative = inhibition, hits mostly inhibitors;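 also: Gal4-VP16 expression switched on by copper sulfate through the metallothionein promoter; nearly all actives have a fitted effect of over 50% in size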
Active calls of the source: *; [ ] = dose if it differs, or a comment. The list is not random: actives were taken first. Their share in the collection is about 12%. Unless noted, calls follow the shape of the dose curve; as a rule, active = well fitted curve in the direction sought with a large enough effect; inconclusive = small, poorly fitted or top-dose-only effect, or another doubt; inactive = no such curve, though single readings can be large; an effect the other way counts as inactive or inconclusive. Unless noted, % is scaled to controls: 0 for no effect and ±100 for the full control effect; potency is read from the fitted curve at half-maximal effect.

Screening Cc1ccc(Nc2nc(-c3c(C)nc4ccccn34)cs2)cc1 returned PLK1 PBD block -2%, Sfp PPTase inh 45µM*, ALDH1A1 inh inconclusive, RORgamma inh 10µM* and VP16 counter inconclusive.
For c1csc(-c2nc3ccccn3c2NC2CCCCC2)c1 the results were PLK1 PBD block -15%, Sfp PPTase inh -1%, ALDH1A1 inh inconclusive, RORgamma inh 10µM* and VP16 counter -16%.
For COc1cc(CNc2ncnc3c2ncn3[C@H]2CN(Cc3cccc4ccccc34)C[C@@H](CO)O2)cc(OC)c1OC the results were PLK1 PBD block 10%.
Screening CCN1CCN(C(CNS(=O)(=O)c2ccc(Cl)cc2)c2ccccc2)CC1 (stereo not given) returned PLK1 PBD block inconclusive, Sfp PPTase inh 14%, RORgamma inh -15% and VP16 counter -4%.
C/C=C/c1ccc(O)c(OC)c1 was read as PLK1 PBD block inconclusive, Sfp PPTase inh -11%, ALDH1A1 inh -6%, RORgamma inh -3%[10 µM] and VP16 counter 2%.
COc1ccc(NC(=O)COC(=O)/C=C/C(=O)OCC(=O)Nc2ccc(OC)c(Cl)c2)cc1Cl was read as PLK1 PBD block -6%, Sfp PPTase inh 79µM*, ALDH1A1 inh 11µM*, RORgamma inh 19%[10 µM] and VP16 counter -25%.
Screening COc1ccc(NC(=O)NNC(=O)C(C)Oc2ccc(C(C)C)cc2)c(OC)c1 (stereo not given) returned PLK1 PBD block 2%, Sfp PPTase inh -1%, RORgamma inh 20µM* and VP16 counter inconclusive.
COc1ccccc1Cc1c(-c2ccc(F)cc2)nc2ccc(Br)cn12 was read as PLK1 PBD block -7%.
Screening COc1cc2c3c(c1)C(C)CC(C)(C)N3C(=O)C2=O (stereo not given) returned PLK1 PBD block -18%, Sfp PPTase inh 23%, ALDH1A1 inh 0.14µM*, RORgamma inh -16% and VP16 counter -1%.
Screening CN(C)CCNCCCNc1c2ccccc2nc2cccc([N+](=O)[O-])c12 returned PLK1 PBD block -6%.
Screening C/C(=N/NS(=O)(=O)c1ccc(Br)cc1)c1cccc(NC(=O)C2CC2)c1 returned PLK1 PBD block 4%.
For C[C@H](NC(c1cccc2nc(O)c(O)nc12)P(=O)(O)O)c1ccc(Br)cc1 (stereo not given in full) the results were Sfp PPTase inh -5%, RORgamma inh -7% and VP16 counter 4%.
For OC[C@@H]1CN(Cc2ccc(F)cc2)C[C@H](n2cnc3c(N4CCCC4)ncnc32)O1 the results were PLK1 PBD block -3%.
Screening Cc1ccsc1/C=N/NC(=S)NCc1ccccc1 returned PLK1 PBD block -2%, Sfp PPTase inh 12%, ALDH1A1 inh 8%, RORgamma inh 0.022µM* and VP16 counter -76%.
Screening Cc1ccc(C(=O)C(NC(=O)c2ccco2)Nc2sc3c(c2C(N)=O)CCCC3)cc1 (stereo not given) returned Sfp PPTase inh 79µM*, ALDH1A1 inh inconclusive, RORgamma inh inconclusive and VP16 counter 5%.
For CC1(C(=O)NS(=O)(=O)c2ccccc2Cl)CCN1C(=O)CCC1CCCC1 (stereo not given) the results were PLK1 PBD block 1%.
COc1ccc(NC(=O)CNc2ccc(C#N)cc2)cc1 was read as PLK1 PBD block 1%, Sfp PPTase inh 10%, ALDH1A1 inh 22µM*, RORgamma inh 2% and VP16 counter -7%.
Screening C=CCNC(=S)NNc1nc(Nc2ccccc2)nc(N2CCCCC2)n1 returned PLK1 PBD block -13%, Sfp PPTase inh 25%, ALDH1A1 inh 16µM*, RORgamma inh 4µM* and VP16 counter inconclusive.
For Cc1ccc(NC(=S)NC2CCN(Cc3ccccc3)CC2)c(C)c1 the results were PLK1 PBD block 7%, Sfp PPTase inh 7%, ALDH1A1 inh -10%, RORgamma inh inconclusive and VP16 counter inconclusive.
Screening O=C(Nc1nccs1)c1sc2ccccc2c1Cl returned PLK1 PBD block -6%, Sfp PPTase inh -2%, ALDH1A1 inh -2%, RORgamma inh 2.2µM* and VP16 counter 5µM*.
Screening COc1cc(NC(=O)c2ccc(-c3ccc(F)c(F)c3)c3ccoc23)cc(OC)c1OC returned PLK1 PBD block -14%.
`COC(=O)c1ccccc1-c1ccc(C(c2c(C)[nH][nH]c2=O)c2c(C)[nH][nH]c2=O)o1` gave PLK1 PBD block inconclusive, Sfp PPTase inh 6%, ALDH1A1 inh 11%, RORgamma inh 37% and VP16 counter -6%.
CCCCCCCC(=O)NNC(=O)c1ccc([N+](=O)[O-])cc1 was read as PLK1 PBD block -5%, Sfp PPTase inh 19%, ALDH1A1 inh inconclusive, RORgamma inh -29% and VP16 counter -4%.
For CCOC(=O)c1cnc2ccc(C)cc2c1OCc1cc(F)cc(F)c1 the results were PLK1 PBD block -1%, Sfp PPTase inh 1%, ALDH1A1 inh 14µM*, RORgamma inh -24% and VP16 counter -14%.
Screening CCc1nnc(NS(=O)(=O)c2ccc(NC(=O)/C=C/C(=O)O)cc2)s1 returned PLK1 PBD block -38%, Sfp PPTase inh 50µM*, RORgamma inh 1% and VP16 counter -2%.
